# The list is not random: actives were taken first. Their share in the collection is about 3%.
# TRb-SRC2 inh: qHTS for Inhibitors of the Interaction of Thyroid Hormone Receptor and Steroid Receptor Coregulator 2 | Potency, µM (highest dose often 106 µM), hits mostly inhibitors | Thyroid hormone receptor beta (Homo sapiens), P10828 | TRbeta-SRC2 peptide binding, fluorescence polarization; receptor liganded with 1 µM T3 | AID 1469, 2008 | 0.065% of 280,000 active; also: nearly all actives have a fitted effect of over 50% in size
# Target sequence (P10828 whole entry, looked up): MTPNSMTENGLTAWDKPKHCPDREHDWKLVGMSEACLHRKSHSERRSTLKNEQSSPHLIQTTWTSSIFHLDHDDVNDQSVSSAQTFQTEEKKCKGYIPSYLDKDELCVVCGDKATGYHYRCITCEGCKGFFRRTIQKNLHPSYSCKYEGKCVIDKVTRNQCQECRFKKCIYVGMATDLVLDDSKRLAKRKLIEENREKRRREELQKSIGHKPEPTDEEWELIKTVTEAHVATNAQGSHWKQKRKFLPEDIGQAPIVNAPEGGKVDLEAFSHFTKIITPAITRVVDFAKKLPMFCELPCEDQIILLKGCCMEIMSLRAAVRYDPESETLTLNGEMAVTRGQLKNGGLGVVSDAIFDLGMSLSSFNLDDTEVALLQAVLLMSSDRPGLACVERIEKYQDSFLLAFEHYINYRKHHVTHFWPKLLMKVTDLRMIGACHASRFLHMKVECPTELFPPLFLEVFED
#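 Fluorescence polarization of 20 nM Texas Red SRC2 peptide with 0.6 uM human TRb ligand-binding domain, in Tris buffer with 1uM T3 and 5% DMSO. Incubated 5 hr ambient; normalized to unbound and bound controls.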
# TR SRC2 fluor cs: Total Fluorescence Counterscreen for Inhibitors of the Interaction of Thyroid Hormone Receptor and Steroid Receptor Coregulator 2; TRb/SRC2 Texas Red total fluorescence interference; Potency, µM (doses to about 106 µM); 0.29% of 280,000 active; AID 1479, 2009; active = well fitted curve in either direction with a large enough effect; inconclusive = small, poorly fitted or top-dose-only effect
#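 Human TRβ ligand-binding domain (0.6 uM) and Texas Red SRC2 peptide (20 nM) in Tris buffer with 1 uM T3 and 5% DMSO were incubated with pinned compound for 5 hr at ambient temperature. Total fluorescence was computed as S + 2P (555/632 nm).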
# Tau fibril FP: qHTS for Inhibitors of Tau Fibril Formation, Fluorescence Polarization. Microtubule-associated protein tau (Homo sapiens), P10636. K18 P301L tau heparin fibrillization, Alexa594 FP, 6 h. Potency, µM (top dose mostly 57.7 µM), most hits filed as inhibitors. 0.39% of 280,000 active. AID 1468, 2008; also: nearly all actives have a fitted effect of over 55% in size
# Target sequence (P10636 561-689 P618L limits assumed): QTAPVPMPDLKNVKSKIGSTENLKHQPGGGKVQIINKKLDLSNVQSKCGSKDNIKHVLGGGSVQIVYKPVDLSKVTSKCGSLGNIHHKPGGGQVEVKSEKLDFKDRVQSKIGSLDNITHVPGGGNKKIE
#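 K18 P301L tau (15 uM unlabeled/0.24 uM Alexa 594-labeled, final) + compound + heparin 20 uM final; 100 mM NaOAc pH 7; 6 hr 37 C; ThT 30 uM final added, 1 hr RT; FP ex 555/em 632 nm.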
# Tau fibril ThT: qHTS for Inhibitors of Tau Fibril Formation, Thioflavin T Binding; recombinant tau K18 P301L, heparin-induced fibrillization, ThT fluorescence; Microtubule-associated protein tau (Homo sapiens), P10636; 2.1% of 270,000 active; AID 1460, 2008; Potency, µM (top dose mostly 57.4 µM), usual class: inhibitors; also: nearly all actives have a fitted effect of over 55% in size
#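 Heparin-induced fibrillization of the P301L-mutant K18 repeat-domain fragment of human tau was followed by ThT binding in quantitative high-throughput format.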
# Tau fluor counter: Counterscreen qHTS for Inhibitors of Tau Fibril Formation, Fluorescence Polarization; tau K18 P301L (four-repeat tau fragment) Alexa594 fluorescence, heparin fibrillization; Potency, µM (series often up to 57.7 µM); 0.93% of 280,000 active; also: nearly all actives have a fitted effect of over 55% in size
#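 Human K18 P301L tau (15 uM unlabeled plus 0.24 uM Alexa 594-labeled, final) in 100 mM sodium acetate pH 7 was mixed with compound and 20 uM heparin and incubated 6 hr at 37 C.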
# Numbers stand for hits; . = inactive; ? = inconclusive; / = no result given; [ ] = remark or other dose. Unless noted, calls follow the shape of the dose curve; as a rule, active = well fitted curve in the direction sought with a large enough effect; inconclusive = small, poorly fitted or top-dose-only effect, or another doubt; inactive = no such curve, though single readings can be large; an effect the other way counts as inactive or inconclusive.
SMILES,TRb-SRC2 inh,TR SRC2 fluor cs,Tau fibril FP,Tau fibril ThT,Tau fluor counter
COc1cc(N2CCCC2)c(OC)cc1/C=C1/NC(=S)NC1=O,.,.,.,11µM,?
CC(=O)N1CCN(C(=S)c2ccc(Cl)cc2)CC1,.,.,.,.,.
Cn1c(N=Nc2ccc(N3CCOCC3)cc2)[n+](C)c2ccccc21,.,.,14µM,1µM,4µM[quencher]
COc1cc(OC)cc(-c2nnc(SCC(=O)c3ccc([N+](=O)[O-])cc3)o2)c1,.,.,.,?,?
COc1ccc2c(c1)c1c(c(=O)n(-c3cc(Cl)ccc3C)c(=O)n1Cc1ccc(F)cc1)n2C,.,.,.,.,.
Cc1cc(N)n2ncc(-c3ccc(Cl)cc3)c2n1,.,.,?,?,14.1µM[quencher]
COC(=O)[C@H](CCCN=C(N)N)NC(=O)CCCc1c(-c2ccccc2)[nH]c2c(F)cc(F)cc12,.,.,.,.,?
Cc1[nH]n(-c2ccccc2)c(=O)c1/C=N/n1c(C)nc2ccccc2c1=O,.,.,.,.,.
O=c1cc(-c2cc(O)c(O)c(O)c2)oc2cc(O)cc(O)c12,.,.,.,7.9µM,16µM[quencher]
COc1ccc(N2CCN(c3oc(-c4ccc(COc5cccc(C)c5)o4)nc3C#N)CC2)cc1,.,?,.,.,?
CCOc1ccc(C2C(C#N)=C(C)NC3=C2C(=O)c2ccccc23)cc1 (stereo unspecified),.,.,?,?,20µM[quencher]
O=C(CSc1nnc(-c2ccc(F)cc2)o1)N1CCCc2ccccc21,.,.,.,.,.
CC(C)(C)N1C(=O)[C@H]2[C@H]3[C@H](O)[C@H](O)C/C(=N/NC(=O)OCc4ccccc4)[C@@H]3CC[C@@H]2C1=O,.[11.2 µM],.[11.2 µM],.[11.6 µM],.[11.5 µM],.[11.6 µM]
CC(O)CNc1nc2sc3c(c2c(=O)n1CCc1ccccc1)CCCCC3 (stereo unspecified),.,.,.,?,10µM[quencher]
COC(=O)C(Nc1ccccc1Cl)(c1cc(C)c(O)c(C)c1)C(F)(F)F (stereo unspecified),.,.,?,.,?
COc1ccc(S(=O)(=O)NCCc2sc3nc(-c4ccc(C)cc4)nn3c2C)cc1C,.,.,.,.,.
O=C(N/N=C/c1ccc(N2CCCCC2)o1)c1ccccc1,.,.,.,?,.
CCOc1cc(CNc2ccc(N3CCCC3)cc2)cc(Cl)c1OC,.,.,7.1µM,3.5µM,?
COc1ccc(S(=O)(=O)NCCC(=O)NCc2ccccc2)cc1,.,.,?,.,7.9µM[quencher]
O=C(O)c1cccc(N2C(=S)N=C(Nc3ccccc3)C23CCCCC3)c1,.,.,.,.,.
Cc1ccc(-n2[nH]c(C)c(/C=N/n3c(C)nc4ccccc4c3=O)c2=O)cc1,.,.,?,25.1µM,.
CC(C)c1ccc(NC(=S)NCCc2c[nH]c3ccccc23)cc1,.,.,.,?,11µM[quencher]
CCC(C)C(=O)Nc1nc(C)c(-c2csc(Nc3ccccc3OC)n2)s1 (stereo unspecified),.,.,.,?,13µM[quencher]
CC(C)C(=O)N1CCN(c2ccc(NC(=O)c3ccc([N+](=O)[O-])o3)cc2)CC1,.,.,.,5µM,?
NC(=O)COC(=O)c1cc(-c2ccco2)nc2ccccc12,.,.,?,?,.
SMILES,TRb-SRC2 inh,TR SRC2 fluor cs,Tau fibril FP,Tau fibril ThT,Tau fluor counter
COc1ccc2ccc3c(c2c1)N=CC1(O3)N(C)c2ccccc2C1(C)C (stereo unspecified),28µM,?,22µM,10µM,?
CNC(=O)c1cccnc1Nc1cccc(C(F)(F)F)c1,.,.,.,.,.
COc1ccc(-c2cc(-c3ccc(OC)c(OC)c3)n[nH]2)c(O)c1,.,.,.,.,16µM[quencher]
COCOc1c2c(c(OCOC)c3c(OCOC)cccc13)/C(=N/N[S+](=O)([O-])c1ccc(C)cc1)C1=C2CCCC1,.,.,.,.,.
O=C1NC2=C(C(=O)c3ccccc32)C(c2ccccc2)N1 (stereo unspecified),.,.,?,22.4µM,.
CCOC(=O)C1=C(c2ccccc2)O/C(=C(/C#N)C(F)(F)F)S1,.,.,?,16µM,?
O=C1COCCN1,.,.,/,/,/
CCn1c(CN2CCCCC2)nc2cc(NC(=O)COc3ccc(C(C)(C)C)cc3)ccc21,.,.,.,.,.
O=C(Nc1ccc(S(=O)(=O)N(Cc2ccccc2)c2ccccc2)cc1)c1ccc(F)cc1,.,.,10µM,.,?
O=[N+]([O-])c1ccc(O)c(Nc2ncnc3ccc(Br)cc23)c1,.,.,.,16µM,.
C=CCCC(=O)Nc1nc(C)c(-c2csc(Nc3cc(Cl)ccc3OC)n2)s1,.,.,.,?,14µM[quencher]
CN(C)c1ccc(-c2nc(N3CCNCC3)c3ccccc3n2)cc1,.,.,.,14µM,?
C=CC(=O)NC(C)(C)CS(=O)(=O)O,.,.,/,/,/
COc1ccc(CCNC(=O)C(=O)NCC(c2ccc3c(c2)OCO3)N2CCOCC2)cc1 (stereo unspecified),.,.,.,.,.
CC1=C(C(=O)Nc2ccc(C)cc2Cl)C2(CCCCC2)OC1=O,.,0.0056µM[quencher],.,.,.
CCOc1ccccc1C(=O)Nc1ccc2nc3c(c(Nc4ccc(OC)c(OC)c4)c2c1)CCCC3,.,.,.,10µM,?
CC(=O)c1sc2nsc(SCCN3CCCC3)c2c1N,.,.,.,10µM,.
COc1cccc(NC(=O)CC2Nc3cc(C)c(C)cc3NC2=O)c1 (stereo unspecified),.,.,.,?,?
CC(=O)c1cccc(NC(=S)Nc2ccn(Cc3cccc4ccccc34)n2)c1,.,.,?,.,.
CCOc1ccc(C(=O)c2cn(CC(=O)Nc3ccc4c(c3)OCCO4)c3ccc(F)cc3c2=O)cc1,.,.,.,.,.
Cc1onc(-c2c(F)cccc2Cl)c1C(=O)OCC(=O)c1c[nH]c2ccccc12,.,.,17.8µM,.,17.8µM[quencher]
COC(=O)c1ccccc1C(=O)O,.,.,/,/,/
O=C(C1=C(c2ccccc2)C(=O)c2ccccc2C1=O)c1ccccc1,.,.,.,.,.
